Data as given in PubChem BioAssay AID504621 (Broad Institute, 2011).
The campaign covered roughly 310,000 compounds. About 970 (0.31%) were called active. This excerpt belongs to a sample that is enriched for actives. A number with no mark means an inactive call.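 The calls were made as follows: active = every replicate shows inhibition above about 80%, whatever the replicate mean (limit read from the data); inconclusive = mean inhibition reaches the set limit but some replicate falls short; inactive = the rest.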

Experiment: growth inhibition of PfHsp90-expressing yeast, primary screen, antimalarial PfHsp90 inhibitor project, S. cerevisiae, BacTiter-Glo luminescence, single point, set 2 (AID 504621);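 also: yeast relying on Plasmodium falciparum Hsp90 in place of its own; 0% = DMSO neutral controls and 100% = 20 µM radicicol positive controls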
Conditions: BacTiter-Glo ATP, 48 h, at 9.4 µM, stronger effect = higher value, yeast lacking PDR1 and PDR3 efflux regulators
`C=CC(=O)Nc1ccc(Nc2ccnc(Nc3ccc(N4CCN(C)CC4)cc3)n2)cc1` showed an inhibition of 1.37%.
In the case of `c1ccc(C(=NNc2nc3ccccc3s2)c2ccccn2)cc1`, the inhibition is reported as 108% (active).
`CCOc1ccc(C(C)C)cc1S(=O)(=O)n1nc(C)cc1C` showed an inhibition of 11.4%.
With `O=C(Cc1nc2ccccc2[nH]c1=O)c1ccc(Cl)cc1` the inhibition was -1.68%.
In the case of `OCCN1CCN(CCO)C1=S`, the inhibition is reported as 15.3%.
In the case of `Cc1cc(N=Nc2ccc3ccccc3c2)ccc1O`, the inhibition is reported as 107% (active).
With `CCOC(=O)c1ccc(N2C(=O)CC(N3CCC(C(=O)OCC)CC3)C2=O)cc1` (stereo not given) the inhibition was 94.1% (active).
With `CC1(C)N=C(N)NC(Nc2ccc(Cl)cc2)=N1` the inhibition was 7.88%.
With `COc1ccccc1C(=O)c1ccccc1C(=O)c1ccccc1` the inhibition was -29.9%.
In the case of `O=C(Nc1ccccc1)Oc1cccc2cccnc12`, the inhibition is reported as 104% (active).
Work on `O=C(CCNC(=O)c1ccccc1)Nc1nc2ccccc2s1` yielded an inhibition of -3.35%.
Work on `OCC1(CO)CC2(C1)CC(CO)(CO)C2` yielded an inhibition of 6.26%.
For `CCOC(=O)CCC(NC(=O)c1ccc(CNc2nc3cc(C(F)(F)F)ccc3nc2C(=O)OCC)cc1)C(=O)OCC` (stereo not given), the inhibition was -2.78%.
For `CN(/N=C/c1ccccc1)C(=S)c1ccccc1`, the inhibition was -15.5%.
In the case of `C/C(=N\NC(=O)c1ccccc1F)c1ccccn1`, the inhibition is reported as -13%.
Compound `CN(CCc1ccccc1)C(=O)c1cccc(NC(=O)Cc2cccc(NC(=O)C3CCCN(C(=O)C4CCC4)C3)c2)c1` (stereo not given) has an inhibition of 10.6%.
Work on `O=C(Nc1ccc2ccccc2c1[N+](=O)[O-])c1ccccc1` yielded an inhibition of -14.2%.
For `COc1ccc(C(=O)/C=C/c2ccc(-c3ccccc3)cc2)cc1CSCC(=O)O`, the inhibition was 105% (active).
For `C/C(=N\Nc1ccc(Cl)nn1)c1ccccc1O`, the inhibition was 2.56%.
Compound `CC(C)C[C@H]1CN([C@@H](CC(C)C)CN2CCC[C@@H]2CN2C(=O)C(=O)NC[C@@H]2Cc2ccccc2)C(=O)C(=O)N1CCc1ccccc1` has an inhibition of 1.81%.
